Compound activity as filed in PubChem BioAssay.
C diff growth = inhibitors of Clostridium difficile growth | Clostridium difficile clinical isolate growth, OD600, 24 h; active compounds read low | actives 0.25% (n = 86,000) | growth activity, negative = inhibition, % at 16 µg/mL (by protocol) | AID 1259249;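 active = mean growth activity at or below -80% and every replicate also at or below -80%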
Pf Dd2 growth = P. falciparum Dd2 growth inhibition; activity change, % at 10 µM; AID 1159554; actives 2.3% (n = 94,000); SYBR Green, 72 h; active compounds read low; in the data active = activity change below about -80%
A number is an active result; n = inactive; x = not tested or not shown. A selection: hits, their analogues and other compounds. The true share with any hit is near 2.4%.

SMILES	C diff growth	Pf Dd2 growth
C[C@@H]1CN([C@@H](C)CO)C(=O)c2c(c3ccccc3n2C)-c2ccccc2CO[C@@H]1CN(C)S(=O)(=O)c1ccc(Cl)cc1	x	-86.7
C[C@@H]1CCCCO[C@H](CN(C)S(=O)(=O)c2ccc(Cl)cc2)[C@H](C)CN([C@@H](C)CO)C(=O)c2cc(NC(=O)Nc3ccc(C(F)(F)F)cc3)ccc2O1	n	n
COc1ccccc1NC(=O)N1CCCCN2[C@H](C1)[C@@H](c1ccc(C#CC3CC3)cc1)[C@@H]2CO	n	n
O=C(C[C@H]1CC[C@H]2[C@@H](COC[C@@H](O)CN2C(=O)C2CCOCC2)O1)NCc1ccncc1	n	n
COc1ccc(NC(=O)N2CCC3(CC2)CN(C(=O)C2CCC2)[C@@H](CO)c2c3c3ccc(OC)cc3n2C)cc1	n	-93
COc1cccc(S(=O)(=O)N[C@H]2CC[C@@H](CC(=O)NCc3ccccc3)O[C@H]2CO)c1	n	n
C[C@H](CO)N1C[C@H](C)[C@H](CN(C)C(=O)Nc2cccc(F)c2)Oc2ncc(C#CCN(C)C)cc2C1=O	x	n
CN1C(=O)C2C(C1=O)C1C=C(CCCO)C2C(c2ccc(CN3CCCC3)cc2)N1Cc1sc2ccccc2c1Cl (stereo not drawn)	n	x
O=C(C[C@H]1CC[C@@H]2[C@H](COC[C@@H](O)CN2C(=O)Nc2ccc(Cl)c(Cl)c2)O1)NCc1ccc(F)cc1	n	n
CCCNC(=O)N1C[C@@H](O)COC[C@@H]2O[C@H](CC(=O)N3CCC(Cc4ccccc4)CC3)CC[C@H]21	n	n
N#C[C@H]1[C@@H](c2ccc(C#CC3CCCC3)cc2)[C@@H](CO)N1S(=O)(=O)c1ccccc1	n	-83.2
O=C(C[C@H]1CC[C@@H]2[C@H](COC[C@@H](O)CN2Cc2ccccc2)O1)NCc1ccccc1Cl	x	n
C[C@@H]1CCCCO[C@@H](CN(C)C(=O)Nc2ccc(F)cc2)[C@H](C)CN([C@H](C)CO)C(=O)c2cc(NC(=O)NC3CCCCC3)ccc2O1	n	n
COc1ccc2c3c([nH]c2c1)[C@H](CO)NCC31CCN(S(=O)(=O)c2ccccc2)CC1	n	n
Cc1ccccc1-c1cnc2c(c1)C(=O)N([C@@H](C)CO)C[C@@H](C)[C@@H](CN(C)CC1CC1)O2	n	n
O=C(NCc1ccc(F)cc1)[C@@H]1[C@@H](CO)[C@@H]2Cn3c(cccc3=O)[C@H]1N2C(=O)Cc1ccccn1	n	x
C[C@@H]1CN([C@H](C)CO)C(=O)c2c(c3ccccc3n2C)-c2ccccc2CO[C@@H]1CN(C)S(=O)(=O)c1ccc(C#N)cc1	x	n
C[C@H](CO)N1C[C@H](C)[C@H](CN(C)S(=O)(=O)c2ccc(Cl)cc2)Oc2c(NC(=O)CCCCCC(=O)Nc3ccccc3N)cccc2C1=O	n	-81
O=C(Nc1ccccc1)N1CCCCN2[C@@H](CO)[C@H](c3ccc(C#Cc4cccnc4)cc3)[C@@H]2C1	n	-83
C/C=C/c1ccc([C@H]2[C@@H](CO)N(C(=O)C3CC3)C23CN(C(=O)NC(C)C)C3)cc1	n	n
C[C@H](CO)N1C[C@H](C)[C@@H](CN(C)C(=O)c2ccccc2F)Oc2ncc(C#Cc3cccc(F)c3)cc2C1=O	n	-86.8
CC(C)(C)S(=O)N1Cc2cc(C(=O)NCc3ccc4c(c3)OCO4)nc(-c3cccc(-c4cc5ccccc5o4)c3)c2[C@H]1CCO (stereo partly drawn)	n	-93
CCS(=O)(=O)N1CC2(C1)CN(S(=O)(=O)c1cccc(OC)c1)[C@@H](CO)c1[nH]c3cc(OC)ccc3c12	n	-84
C[C@@H]1CN([C@@H](C)CO)C(=O)c2cccc(NC(=O)CCCCCC(=O)Nc3ccccc3N)c2O[C@H]1CN(C)Cc1ccc(-c2ccccc2)cc1	n	-91
C[C@@H]1CN([C@@H](C)CO)C(=O)Cc2cc(NC(=O)Nc3ccc(C(F)(F)F)cc3)ccc2O[C@@H]1CN(C)CC1CC1	n	-83
SMILES	C diff growth	Pf Dd2 growth
Cc1ccc(S(=O)(=O)Nc2ccc3c(c2)C(=O)N([C@@H](C)CO)C[C@H](C)[C@@H](CN(C)C(=O)NC(C)C)O3)cc1	n	n
COc1cccc(CN2CC3(CN(CC4CC4)C3)c3c([nH]c4cc(OC)ccc34)[C@@H]2CO)c1	n	n
C[C@@H]1CCCCO[C@H](CN(C)C(=O)Nc2ccc(C(F)(F)F)cc2)[C@H](C)CN([C@H](C)CO)C(=O)c2cc(NC(=O)Nc3cccc4ccccc34)ccc2O1	n	-87
C[C@H](CO)N1C[C@H](C)[C@H](CN(C)Cc2cccc(O)c2)OCc2ccccc2-c2c(n(C)c3ccccc23)C1=O	n	n
C[C@H]1CN([C@@H](C)CO)C(=O)c2cccc(NC(=O)Nc3ccccc3)c2O[C@@H]1CN(C)Cc1ccc(Cl)c(Cl)c1	n	n
O=C(C[C@H]1CC[C@@H]2[C@H](COC[C@@H](O)CN2C(=O)Nc2ccc(Cl)cc2)O1)NCCc1ccncc1	n	n
COc1ccc(NC(=O)N2CC[C@H]3[C@@H]2c2cc(Br)ccc2N(C)[C@H]3CO)cc1	-98	n
COc1ccc(S(=O)(=O)N2CC3(CN(C(=O)CN(C)C)[C@@H](CO)c4c3c3ccc(OC)cc3n4C)C2)cc1	n	n
O=C(Cc1cccnc1)N1CC[C@H]2[C@H](CO)Nc3ccc(C#Cc4cccc(F)c4)cc3[C@H]21	n	-84
COc1ccc(NC(=O)N(C)C[C@@H]2OCCCC[C@H](C)Oc3ccc(NS(=O)(=O)c4ccc(C)cc4)cc3C(=O)N([C@H](C)CO)C[C@@H]2C)cc1	x	n
C/C=C/c1ccc2c(c1)[C@H]1[C@H](CCN1C(=O)c1cccc(F)c1)[C@H](CO)N2	n	-93
COc1ccccc1S(=O)(=O)N1CC[C@@H]2[C@H]1c1cc(-c3ccccc3F)ccc1N(C)[C@H]2CO	n	n
COc1ccccc1CN1C[C@@H](C)[C@H](OC)CN(C)C(=O)c2ccc(NC(=O)Nc3ccccc3OC)cc2OC[C@H]1C	x	-90.2
COc1ccc(S(=O)(=O)N(C)C[C@H]2Oc3ccc(NS(=O)(=O)c4c(C)noc4C)cc3CC(=O)N([C@H](C)CO)C[C@@H]2C)cc1	n	n
COc1ccc(-c2ccccc2[C@H]2[C@@H](CO)N(C(=O)NC(C)C)[C@H]2C#N)cc1	n	n
CCC(=O)N1CC2(C1)CN(S(=O)(=O)c1ccccc1)[C@@H](CO)c1[nH]c3cc(OC)ccc3c12	n	-93
N#C[C@@H]1[C@H](c2ccc(C#Cc3ccccc3F)cc2)[C@H](CO)N1C(=O)C1CCCC1	n	-88
C[C@@H]1CCCCO[C@@H](CN(C)S(=O)(=O)c2ccccc2)[C@H](C)CN([C@@H](C)CO)C(=O)c2cc(NS(=O)(=O)c3cn(C)cn3)ccc2O1	n	n
C/C=C/c1ccc([C@@H]2[C@H](CO)N(Cc3ccccn3)[C@H]2CNC(C)=O)cc1	n	n
